Compound activity from PubChem.
The entries come from a sample that favours hits as a whole.
TbREL1 primary = TbREL1 inhibition, primary screen; TbREL1 RNA ligation, FRET fluorescence; inhibition, % at 9.66 µM; 89,000 tested, 0.49% active;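 active = inhibition above the mean inhibition across all screened compounds plus 3 SD, cut at about 11% in these data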;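 also: 0% = plate median of test wells and 100% = NSC42067 control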
The depositor's hits bear a star.

SMILES	TbREL1 primary
CC(C)CNC(=O)COC(=O)c1c2c(nc3ccccc13)/C(=C\c1cccs1)CC2	-4.4
Cc1cc(C)nc(NC(=S)N2CCN(c3ncc(C(F)(F)F)cc3Cl)CC2)c1	-1.1
CCCCNC(=O)C[C@H]1C[C@@]2(C(=O)OC)C(=C[C@H](COCc3ccccc3)O[C@@H]2C)N(Cc2ccccc2)C1=O	7.5
O=C(Nc1ccc(F)cc1)OCc1cn(Cc2ccccc2)nn1	-1.7
S=c1[nH]nc(-c2cc(-c3ccccc3)n[nH]2)n1N=Cc1c[nH]c2ccccc12	-7.2
COC(=O)C1=C(C)N(Cc2ccccc2)C(=S)N[C@H]1c1cccc(C(F)(F)F)c1	-6.3
Oc1ccc(-c2ccccc2F)c2cccnc12	-3.8
C#CCOCCOCCOCCNc1nc(N2CCN(C(=O)[C@H]([C@@H](C)CC)n3cc([C@@H](N)CC(C)C)nn3)CC2)nc(N2CCN(C(=O)[C@H](Cc3ccc(O)cc3)n3cc([C@@H](N)CC(C)C)nn3)CC2)n1	4.7
CC(c1ccccc1)n1cc(C(=O)N2CCCC2)nn1 (stereo not drawn)	-0.5
Clc1ccc(-n2c(SCc3cccc4ccccc34)nnc2-c2ccccc2)cc1	-1.7
O=c1c(OC2OC(CO)C(O)C(O)C2O)c(-c2ccc(O)c(O)c2)oc2cc(O)cc(O)c12 (stereo not drawn)	91.6*
CN(C(=O)c1ccccc1C(=O)OCC(=O)c1ccc(F)cc1)c1ccccc1	-0.5
Cn1cccc1C(=O)N1CCN(S(=O)(=O)c2cccs2)CC1	0.7
CN(C(=O)/C=C/c1ccco1)c1ccccc1C(=O)O	1.9
CCNC(=O)C1(C)CCCN(Cc2cc3ccccc3o2)C1 (stereo not drawn)	-1.6
CCCOc1ccc(F)cc1-c1cc(C(=O)Nc2ccc(C)c(NS(C)(=O)=O)c2)[nH]n1	-1.4
COc1ccccc1C=NNC(=O)CSc1nc2ccccc2n1Cc1ccc(Cl)cc1	-0.6
COc1ccc(-c2cc(-c3nnc4sc(Cc5cccs5)nn34)[nH]n2)cc1	0.0
Cc1ccc(CSc2nnc(-c3cc(-c4ccc(C)cc4)n[nH]3)n2N)cc1	2.5
O=C(Cc1ccccc1Cl)NCCN1C(=O)C2C3C=CC(C3)C2C1=O (stereo not drawn)	2.6
Oc1ccc(Oc2ccccc2F)c2cccnc12	-1.8
COc1ccc(CN(CCN2CCOCC2)C(=O)c2cc(Cl)ccc2F)cc1OC	-1.4
Cc1cccc2sc(N(CCCN(C)C)C(=O)c3ccc(C(=O)c4ccccc4)cc3)nc12	5.2
CCC(CC)NC(=O)O[C@H]1CC[C@@]23CCCN2C(=O)CCC[C@H]3[C@H]1C	-3.7
CCn1c2ccccc2c2cc(NC(=O)c3cc4c(C)nn(-c5ccccc5)c4s3)ccc21	0.4
SMILES	TbREL1 primary
C#CCOCCOCCOCCNc1nc(N2CCN(C(=O)[C@H]([C@@H](C)O)n3cc(CCCCN)nn3)CC2)nc(N2CCN(C(=O)[C@H]([C@@H](C)CC)n3cc(CCCN=C(N)N)nn3)CC2)n1	12.2*
COC(=O)c1ccc(S(=O)(=O)N2CCC(NC(=O)CCc3ccccc3)CC2)cc1	1.0
CC(C)C[C@H](NC(C)(C)C(=O)NC1CCCCC1)C(=O)NCC(c1ccccc1)c1ccccc1	9.1
COc1ccc(C2C(C(=O)Nc3ccc(F)cc3F)CCC(=O)N2c2ccc(OC)cc2)cc1 (stereo not drawn)	3.0
CC1CCN(C2CCN(S(=O)(=O)c3ccc(F)cc3)CC2)CC1	7.3
NC(=O)[C@@H]1CC2(CC(c3cccc(NC(=O)CC(c4ccccc4)c4ccccc4)c3)=NO2)CN1C(=O)c1ccc(Cl)cc1 (stereo partly drawn)	0.5
O=C(c1ccc(Br)o1)N1CCN(Cc2ccc3c(c2)OCO3)CC1	27.4*
O=C1CC(=O)N(Cc2ccco2)C(=O)N1	69.5*
COC(=O)[C@]1(C)CN(C(=O)OC(C)(C)C)C2=C1C(=O)C[C@@](C)(C(=O)OC(C)(C)C)C2	-2.7
CCN1C(=NCCOC)N[C@@H](c2cccc(C(F)(F)F)c2)C(C(=O)OC)=C1C	6.0
COc1ccc(CN(C)CCc2ccccn2)c(OC)c1OC	18.5*
COCCOC(=O)N(C)C[C@@H]1OCCCC[C@H](C)Oc2ccc(NC(=O)Nc3ccccc3)cc2C(=O)N([C@@H](C)CO)C[C@H]1C	-3.4
Cc1cccc(NC(=O)C2CCCN(c3nnc(-n4cccc4)s3)C2)c1C (stereo not drawn)	3.7
Cc1ccc2nc(N(CCCN(C)C)C(=O)c3ccc4c(c3)CCCC4)sc2c1	2.2
O=S(=O)(N[C@@H]1CCCC[C@H]1N1CCOCC1)c1ccc(Cl)cc1	-2.1
COC(=O)CN1CCN(C(=O)c2csc3ccccc23)CC1	1.2
CCCCCCCCCn1cc(C(C)=O)c(=O)[nH]c1=O	18.5*
Cc1ccc(CNc2ccc3nnc(-c4ccccc4)n3n2)cc1	11.1*
CCCCN(C)C(=O)CN1C(=O)C2CCCCN2C(=O)c2ccccc21 (stereo not drawn)	6.2
COCCCNCCCCOc1ccc(C)cc1[N+](=O)[O-]	2.5
